Reference: the supplement of paper PMC4840960
± gives the standard deviation of the averaged measurements.

tested on: E18 rat cortical neuron-glia co-culture; test: fiber score / MBP score (myelination specific beyond OL differentiation) (ratio); higher = more myelination-specific MBP alignment; settings: 1 µM; treatment time: 8 days (DIV5-DIV13)
Outline: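 Fiber score divided by MBP score is the read-out; fiber score is continuous MBP fiber length per Olig2+ nucleus, and MBP score is thresholded MBP area × intensity per Olig2+ nucleus. Primary E18 rat cortical co-cultures were dissociated with papain and seeded at 20,000 cells/well on poly-d-lysine/laminin 96-well plates. Library compounds at 1 or 5 µM were given in myelination medium from DIV5 to DIV13, after which cells were fixed in 4 % paraformaldehyde, immunostained for MBP and Olig2 with DAPI, and imaged in four 10X fields per well in duplicate wells.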

| SMILES | fiber score / MBP score |
| --- | --- |
| N[C@@H](Cc1cc(I)c(Oc2ccc(O)c(I)c2)c(I)c1)C(=O)O [Triiodothyronine] | 0.895 |
| Cc1onc(-c2c(Cl)cccc2Cl)c1C(=O)N[C@@H]1C(=O)N2[C@@H]1SC(C)(C)[C@@H]2C(=O)O [Dicloxacillin] | 1.04 |
| CCCC(=O)O[C@]1(C(=O)COC(=O)CC)CC[C@H]2[C@@H]3CCC4=CC(=O)CC[C@]4(C)[C@H]3[C@@H](O)C[C@@]21C [Hydrocortisone buteprate] | 1.04 |
| CC(=O)[C@H]1CC[C@H]2[C@@H]3C[C@H](C)C4=CC(=O)CC[C@]4(C)[C@H]3[C@@H](O)C[C@]12C [Medrysone] | 1.11 |
| CO[C@H]1/C=C/O[C@@]2(C)Oc3c(C)c(O)c4c(O)c(c5c(nc6cc(C)ccn65)c4c3C2=O)NC(=O)/C(C)=C\C=C\[C@H](C)[C@H](O)[C@@H](C)[C@@H](O)[C@@H](C)[C@H](OC(C)=O)[C@@H]1C [Rifaximin] | 0.779 |
| CCN1CCCC1CNC(=O)c1cc(S(N)(=O)=O)ccc1OC (centres undefined) [Sulpiride] | 0.858 |
| CCCCC[C@H](O)/C=C/[C@H]1[C@H](O)CC(=O)[C@@H]1CCCCCCC(=O)O [Alprostadil] | 1.12 |
| Oc1ccc(/C=C/c2cc(O)cc(O)c2)cc1 [Resveratrol] | 0.549 |
| Clc1ccc2c(c1)C(N1CCNCC1)=Nc1ccccc1O2 [Amoxapine] | 1.09 |
| C[C@]12C=CC(=O)C=C1CC[C@@H]1[C@@H]2[C@@H](O)C[C@@]2(C)[C@H]1CC[C@]2(O)C(=O)COC(=O)CCC(=O)O [Prednisolone hemisuccinate] | 0.88 |
| CN/C(=N\CCSCc1nc[nH]c1C)NC#N [Cimetidine] | 0.731 |
| C[n+]1ccccc1C=NO [Pralidoxime] | 0.884 |
| O=[N+]([O-])c1cccc2cn[nH]c12 [7-Nitroindazole] | 0.691 |
| NS(=O)(=O)c1cc2c(cc1C(F)(F)F)NCNS2(=O)=O [Hydroflumethiazide] | 0.948 |
| Cc1[nH]c(=O)c(C#N)cc1-c1ccncc1 [Milrinone] | 0.762 |
| CC(COc1ccccc1)NC(C)C(O)c1ccc(O)cc1 (centres undefined) [Isoxsuprine] | 0.798 |
| CN1CCCC(n2nc(Cc3ccc(Cl)cc3)c3ccccc3c2=O)CC1 (centres undefined) [Azelastine] | 0.861 |
| O=C(O)c1cc(/N=N/c2ccc(S(=O)(=O)Nc3ccccn3)cc2)ccc1O [Sulfasalazine] | 0.823 |
| CNNCc1ccc(C(=O)NC(C)C)cc1 [Procarbazine] | 0.937 |
| NC[C@H](O)c1ccc(O)c(O)c1 [Norepinephrine] | 0.663 |

| SMILES | fiber score / MBP score |
| --- | --- |
| CCC1(c2ccccc2)C(=O)NCNC1=O [Primidone] | 0.952 |
| O=c1cnn([C@@H]2O[C@H](CO)[C@@H](O)[C@H]2O)c(=O)[nH]1 [Azauridine] | 0.944 |
| Nc1nc(=O)c2nc(CNc3ccc(C(=O)N[C@@H](CCC(=O)O)C(=O)O)cc3)cnc2[nH]1 [Folic acid] | 0.994 |
| O=C1CC2(CCCC2)CC(=O)N1CCNCC1COc2ccccc2O1 (centres undefined) [Binospirone] | 0.768 |
| CN(C)[C@@H]1C(O)=C(C(N)=O)C(=O)[C@@]2(O)C(O)=C3C(=O)c4c(O)cccc4[C@@](C)(O)[C@H]3[C@H](O)[C@@H]12 [Oxytetracycline] | 0.993 |
| CC(=O)N1CCN(c2ccc(OCC3COC(Cn4ccnc4)(c4ccc(Cl)cc4Cl)O3)cc2)CC1 (centres undefined) [Ketoconazole] | 0.468 |
| O=C(O[C@@H]1C[C@@H]2C[C@H]3C[C@H](C1)N2CC3=O)c1c[nH]c2ccccc12 [Dolasetron] | 0.649 |
| C[C@@H]1C[C@H]2[C@@H]3CCC4=CC(=O)C=C[C@]4(C)[C@@]3(F)[C@@H](O)C[C@]2(C)[C@@]1(O)C(=O)CO [Dexamethazone] | 0.866 |
| Cc1ccccc1C(OCCN(C)C)c1ccccc1 (centres undefined) [Orphenadrine] | 0.693 ± 0.21 |
| CC(=O)OCC(=O)[C@@]1(O)CC[C@H]2[C@@H]3CCC4=CC(=O)C=C[C@]4(C)[C@H]3[C@@H](O)C[C@@]21C [Prednisolone acetate] | 0.826 |
| CC12CC3CC(C)(C1)CC(N)(C3)C2 [Memantine] | 1.07 ± 0.024 |
| CCCNC(C)C(=O)Nc1ccccc1C (centres undefined) [Prilocaine] | 0.73 |
| CCOC(=O)OC(C)OC1=C(C(=O)Nc2ccccn2)N(C)S(=O)(=O)c2ccccc21 (centres undefined) [Ampiroxicam] | 0.796 |
| CCOC(=O)N1CCC(=C2c3ccc(Cl)cc3CCc3cccnc32)CC1 [Loratadine] | 0.832 |
| CCCC(CCC)C(=O)O [Valproic Acid] | 0.837 |
| CC1COc2c(N3CCN(C)CC3)c(F)cc3c(=O)c(C(=O)O)cn1c23 (centres undefined) [Ofloxacin] | 0.775 ± 0.041 |
| CCc1cc(C(N)=S)ccn1 [Ethionamide] | 0.983 |
| COC(=O)C1=C(C)NC(C)=C(C(=O)OC2CCCN(Cc3ccccc3)C2)C1c1cccc([N+](=O)[O-])c1 (centres undefined) [Benidipine] | 0.524 |
| O=C(O[C@H]1[C@H](Oc2ccccc2COC(=O)C2(O)C=CCCC2=O)O[C@H](CO)[C@@H](O)[C@@H]1O)c1ccccc1 (some centres undefined) [Tremulacin] | 0.746 |
